An excerpt weighted towards active compounds, which were near 4.7% of everything screened.
PfHsp90 yeast 2 – inhibits growth of yeast expressing Plasmodium falciparum Hsp90; S. cerevisiae expressing PfHsp90, BacTiter-Glo ATP, 48 h; yeast lacking PDR1 and PDR3 efflux regulators; inhibition, % at 9.4 µM; 310,000 tested, 0.32% active;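 active means every replicate shows inhibition above about 80%, whatever the replicate mean, limit read from the data; inconclusive means mean inhibition reaches the set limit but some replicate falls short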
EBI2 block – EBI2 (human) antagonism; P32249; EBI2 beta-arrestin recruitment, luminescence, 7a,25-OHC stimulated; inhibition, % at 5 µM; 360,000 tested, 0.81% active; AID 651636; in the data active means inhibition above about 38%;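 further: enzyme fragment complementation signal reports receptor beta-arrestin coupling in cells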
Target sequence (P32249 whole entry, looked up, the tested form may be a part): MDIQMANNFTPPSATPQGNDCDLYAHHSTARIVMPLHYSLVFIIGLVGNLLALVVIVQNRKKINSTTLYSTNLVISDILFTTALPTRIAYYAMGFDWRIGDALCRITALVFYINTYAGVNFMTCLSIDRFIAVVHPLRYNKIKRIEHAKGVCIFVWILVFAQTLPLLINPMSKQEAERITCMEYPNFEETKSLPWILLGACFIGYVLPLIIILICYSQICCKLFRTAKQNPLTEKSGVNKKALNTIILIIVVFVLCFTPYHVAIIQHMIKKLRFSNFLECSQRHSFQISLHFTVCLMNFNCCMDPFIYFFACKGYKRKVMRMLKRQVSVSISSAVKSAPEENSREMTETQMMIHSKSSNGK
tim23-1 inh – growth inhibitors of tim23-1 mutant yeast | S. cerevisiae tim23-1 growth, BacTiter-Glo luminescence, 24 h | inhibition, % at 20 µM | 330,000 tested, 1.3% active;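 active means growth inhibition of the mutant yeast at or above 50%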;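 further: temperature-sensitive mutant grown at 25 °C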
SKKanGAS inh – inhibitors of SKKanGAS S. pyogenes growth in kanamycin (SK-promoter or general growth effect); 300,000 tested, 1.3% active; BacTiter-Glo, 6 h; inhibition, % at 7.5 µM;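 active means mean replicate score, as percent of positive control median, at least 50; inconclusive means mean below 50 but one replicate at or above 50; inactive means mean and every replicate below 50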;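 further: strain carries kanamycin resistance gene driven by streptokinase promoter and grows in 40 µg/ml kanamycin; loss of luminescence reflects streptokinase promoter inhibition or plain growth inhibition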
TIM10 inh – TIM10 yeast growth inhibition. S. cerevisiae TIM10 strain growth, BacTiter-Glo luminescence, 24 h. inhibition, % at 10 µM. 330,000 tested, 1.4% active. AID 463195;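 active means inhibition of 40% or more at the single tested concentration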;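 further: wild-type TIM10 isogenic control strain grown at permissive 25 °C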
tim10-1 inh – tim10-1 yeast growth inhibition. 330,000 tested, 2.2% active. S. cerevisiae tim10-1 ts strain growth, BacTiter-Glo, 24 h. inhibition, % at 20 µM;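 active means inhibition of at least 40%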;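 further: mutant grown at 25 °C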
tim10-1 confirm – confirmation of tim10-1 mutant yeast growth inhibitors; 7,400 tested, 56% active; S. cerevisiae tim10-1 ts strain growth, BacTiter-Glo, 24 h; AID 463213; inhibition, % at 20 µM; shares compounds with tim10-1 inh;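 active means inhibition of yeast growth at or above a set limit in either of two repeat tests at 20 µM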;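 further: tim10-1 mutant grown at permissive 25 °C to find synthetic lethal compounds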
TIM10 conf – confirmation of TIM10 yeast growth inhibitors. shares compounds with TIM10 inh. S. cerevisiae tim10 strain growth, BacTiter-Glo luminescence, 24 h. inhibition, % at 10 µM. 4,600 tested, 63% active. AID 463215;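 active means inhibition of yeast growth at or above a set limit in either of two replicates at 10 µM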; further: this counterscreen used the strain with wild-type TIM10
tim23-1 conf – tim23-1 yeast growth inhibition, confirmed | shares compounds with tim23-1 inh | S. cerevisiae tim23-1 growth, BacTiter-Glo luminescence, 24 h | inhibition, % at 20 µM | 4,400 tested, 83% active | AID 463218;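 active means inhibition above about 39% in either of two replicate wells at 20 µM, limit read from the data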;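 further: temperature-sensitive tim23-1 mutant grown at 25 °C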
A number is an active result.

Screening O=C(CN1C(=O)NC2(CCCCCCC2)C1=O)Nc1cccc(Br)c1 returned PfHsp90 yeast 2 inactive, EBI2 block inactive, tim23-1 inh inactive, TIM10 inh inactive and tim10-1 inh inactive.
Screening Cc1nc2ccc(NS(=O)(=O)c3ccc4c(c3)OCCO4)cc2s1 returned PfHsp90 yeast 2 inactive, EBI2 block inactive, tim23-1 inh inactive, SKKanGAS inh inactive, TIM10 inh inactive and tim10-1 inh inactive.
`Cc1nn(C)c(C(=O)Sc2ccccc2)c1[N+](=O)[O-]` gave PfHsp90 yeast 2 inactive, EBI2 block inactive, tim23-1 inh inactive, SKKanGAS inh inactive, TIM10 inh inactive and tim10-1 inh inactive.
`Cc1cccc(C(=O)NCC(=O)OCc2cc(=O)n3ccsc3n2)c1` gave PfHsp90 yeast 2 inactive, EBI2 block inactive, tim23-1 inh inactive, SKKanGAS inh inactive, TIM10 inh inactive and tim10-1 inh inactive.
For COc1ccc(OC)c2c1C(=O)c1ccccc1C2=O the results were tim23-1 inh inactive, SKKanGAS inh inactive, TIM10 inh inactive and tim10-1 inh inactive.
For CC1=NN(C(N)=S)C(=O)C1N=Nc1cccc(Cl)c1C (configuration not stated) the results were PfHsp90 yeast 2 inactive, EBI2 block inactive, tim23-1 inh 56.6, SKKanGAS inh inactive, TIM10 inh inactive, tim10-1 inh 42.9, tim10-1 confirm 43.5 and tim23-1 conf 62.0.
For COc1ccccc1C1CC(c2ccccc2)=NN1C(=O)c1ccccc1 (configuration not stated) the results were PfHsp90 yeast 2 inactive, EBI2 block inactive, tim23-1 inh 62, SKKanGAS inh inactive, TIM10 inh inactive, tim10-1 inh 42, tim10-1 confirm 46 and tim23-1 conf 52.
C[C@H](NC(=O)C1CCN(C(=O)[C@@H]2CCCN2C(=O)OC(C)(C)C)CC1)C(=O)NCc1ccc(F)cc1 was read as EBI2 block inactive.
`CCC(=O)Nc1cccc(NC(=O)c2cc3ccccc3o2)c1` gave PfHsp90 yeast 2 inactive, EBI2 block inactive, tim23-1 inh inactive, SKKanGAS inh inactive, TIM10 inh inactive and tim10-1 inh inactive.
CCN(CC)c1ccc2nc3ccc(N)cc3[n+](-c3ccccc3)c2c1 was read as PfHsp90 yeast 2 inactive, EBI2 block inactive, tim23-1 inh 59, TIM10 inh inactive, tim10-1 inh 57, tim10-1 confirm 43 and tim23-1 conf 57.
Screening CCOc1c(Br)cc(/C=C(\C#N)C(=O)NC2CC2)cc1OC returned PfHsp90 yeast 2 inactive, EBI2 block inactive, tim23-1 inh 87, SKKanGAS inh inactive, TIM10 inh 56, tim10-1 inh 85, tim10-1 confirm 78, TIM10 conf 67 and tim23-1 conf 84.
For Cc1cc(=O)[nH]c(SCC(=O)C23CC4CC(CC(C4)C2)C3)c1C#N the results were PfHsp90 yeast 2 inactive, EBI2 block inactive, tim23-1 inh 74.2, SKKanGAS inh inactive, TIM10 inh 72.7, tim10-1 inh 66.0, tim10-1 confirm 60.2, TIM10 conf 58.7 and tim23-1 conf 48.9.
COc1ccc(Nc2nc(-c3ccccc3O)nc3ccccc23)cc1 was read as PfHsp90 yeast 2 inactive, EBI2 block inactive, tim23-1 inh 51, SKKanGAS inh inactive, TIM10 inh inactive, tim10-1 inh 46, tim10-1 confirm 36 and tim23-1 conf 59.
For COc1ccc(OC)c(S(=O)(=O)N2CCCC(C(=O)NCCN3CCOCC3)C2)c1 (configuration not stated) the results were PfHsp90 yeast 2 inactive, EBI2 block inactive, tim23-1 inh inactive, SKKanGAS inh inactive, TIM10 inh inactive and tim10-1 inh inactive.
For Cc1ccc2c(c1)c1ccc3c(c1n2C)C(=O)C=CC3=O the results were PfHsp90 yeast 2 inconclusive, EBI2 block inactive, tim23-1 inh 73, TIM10 inh 63, tim10-1 inh 63, tim10-1 confirm 56, TIM10 conf 94 and tim23-1 conf 42.
Screening O=C(Nc1ccccc1C(=O)NC1CC1)c1ccc([N+](=O)[O-])o1 returned PfHsp90 yeast 2 inactive, EBI2 block inactive, tim23-1 inh 63.6, TIM10 inh inactive, tim10-1 inh 48.0, tim10-1 confirm 33.8 and tim23-1 conf 65.7.
Screening CC1CCC2(CC1)NC(=O)N(CC(=O)c1cn(CCC#N)c3ccccc13)C2=O (configuration not stated) returned PfHsp90 yeast 2 inactive, EBI2 block inactive, tim23-1 inh inactive, SKKanGAS inh inactive, TIM10 inh inactive and tim10-1 inh inactive.
CC(=O)OCCCN1c2ccccc2Nc2nnc(-c3ccccc3)cc21 was read as PfHsp90 yeast 2 inactive, EBI2 block inactive, tim23-1 inh 51, SKKanGAS inh inactive, TIM10 inh 51, tim10-1 inh 47, tim10-1 confirm 32, TIM10 conf 30 and tim23-1 conf 49.
For CC(NC(=O)c1cc(COc2ccc(-n3cncn3)cc2)on1)c1ccc(F)cc1 (configuration not stated) the results were EBI2 block inactive.
Screening CCc1nc2ccc(C(=O)Nc3cc(-c4ccccc4)ccc3OC)cn2c1N(C)CCC(C)C returned EBI2 block inactive.
Screening CCc1ccc(-c2cc(C(=O)Nn3cnnc3)c3ccccc3n2)cc1 returned PfHsp90 yeast 2 inactive, EBI2 block inactive, tim23-1 inh 53, SKKanGAS inh inactive, TIM10 inh inactive, tim10-1 inh 54, tim10-1 confirm 36 and tim23-1 conf 40.
c1ccc(CCCNc2ncccn2)cc1 was read as EBI2 block inactive, tim23-1 inh inactive, SKKanGAS inh inactive, TIM10 inh inactive and tim10-1 inh inactive.
Screening Cc1ccc(C(=O)Sc2cccccc2=O)cc1 returned PfHsp90 yeast 2 104.0, EBI2 block 66.8, tim23-1 inh 89.3, SKKanGAS inh inactive, TIM10 inh 73.2, tim10-1 inh 74.1, tim10-1 confirm 76.8, TIM10 conf 89.3 and tim23-1 conf inactive.
COC(=O)[C@]1(C)CCC[C@@]2(C)C3CC[C@@]4(C)C[C@]3(CCC21)CC(=O)N4 (some centres not stated) was read as EBI2 block inactive, tim23-1 inh inactive, TIM10 inh inactive and tim10-1 inh inactive.

Bioassay records from PubChem BioAssay.
